SENP7 block = blocks the human protease SENP7; recombinant SENP7, Z-RLRGG-aminoluciferin luminescence, 40 min; inhibition, % at 5 µM; 330,000 compounds, 1.5% hits; Q9BQF6;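 active means inhibition above about 50% at the single test dose, limit read from the data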
SENP8 block-1 = inhibitors of human SENP8 protease; 330,000 compounds, 1.2% hits; inhibition, % at 10 µM; Q96LD8; purified SENP8, Z-RLRGG-aminoluciferin cleavage, luminescence; in the data active means inhibition above about 50%
PPC-1+TRAIL kill = compounds killing PPC-1 cancer cells with TRAIL present (potentiator screen, no TRAIL-free arm). PPC-1 cells + TRAIL, ATPLite viability luminescence. cell killing (% activity), % at 4 µM or 5 µM. AID 1443. 220,000 compounds, 0.41% hits;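 active means cell killing above 50% in the first pass at 4 µM, then a duplicate retest at 5 µM averaging 50% or more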
SENP8 block-2 = inhibitors of human SENP8 protease | Q96LD8 | recombinant SENP8, Nedd8 substrate fluorescence | inhibition, % at 20 µM | 360,000 compounds, 0.64% hits | AID 602440; in the data active means inhibition mostly above about 40%, no sharp cut-off; inactive means mostly below about 27%
TRAIL sens C8 = sensitizes caspase-8 expressing cells to TRAIL. 360,000 compounds, 1% hits. NB7+C8 cells + TRAIL, ATPlite viability luminescence. inhibition (viability loss, TRAIL sensitization), % at 10 µM;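 active means compounds causing at least 50% loss of cell viability in the single-dose screen, relative to plate controls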
SENP6 inh = blocks the human protease SENP6; 330,000 compounds, 1.8% hits; Q9GZR1; inhibition, % at 10 µM; Recombinant SENP6 catalytic domain, aminoluciferin luminescence;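 active means inhibition above about 50% at the single tested dose, limit read from the data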
Target sequence (Q9GZR1 628-1112 limits assumed): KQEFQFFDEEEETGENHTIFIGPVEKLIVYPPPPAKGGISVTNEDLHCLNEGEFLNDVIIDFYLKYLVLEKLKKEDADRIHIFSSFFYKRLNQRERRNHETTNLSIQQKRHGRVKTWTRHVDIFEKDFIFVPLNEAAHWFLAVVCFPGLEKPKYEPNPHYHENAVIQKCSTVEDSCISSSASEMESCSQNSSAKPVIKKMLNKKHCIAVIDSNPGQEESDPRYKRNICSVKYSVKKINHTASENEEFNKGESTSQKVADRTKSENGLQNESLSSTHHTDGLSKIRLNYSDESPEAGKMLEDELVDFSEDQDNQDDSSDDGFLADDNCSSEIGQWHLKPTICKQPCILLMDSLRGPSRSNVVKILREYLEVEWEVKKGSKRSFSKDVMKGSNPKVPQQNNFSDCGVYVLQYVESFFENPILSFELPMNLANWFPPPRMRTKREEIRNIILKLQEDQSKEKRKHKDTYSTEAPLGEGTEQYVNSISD
SENP8 conf = confirmation of human SENP8 protease inhibitors | shares compounds with SENP7 block | Recombinant SENP8, Z-RLRGG-aminoluciferin luminescence, 60 min | inhibition, % at 12.5 µM | 6,200 compounds, 40% hits;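 active means mean inhibition across replicates above about 50%, limit read from the data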
SENP6 conf = human SENP6 inhibition, confirmed; AID 488915; inhibition, % at 12.5 µM; shares compounds with SENP7 block; 6,200 compounds, 58% hits; recombinant SENP6, Z-RLRGG-aminoluciferin luminescence
SENP7 conf = confirmation of human SENP7 protease inhibitors; shares compounds with SENP7 block; recombinant SENP7, Z-RLRGG-aminoluciferin luminescence, 40 min; inhibition, % at 12.5 µM; 6,200 compounds, 69% hits
Casp3 select = inhibits human caspase-3 in SENP selectivity test | shares compounds with SENP7 block | purified caspase-3, Z-DEVD-aminoluciferin luminescence, 60 min | inhibition, % at 12.5 µM | 6,200 compounds, 60% hits;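 active means mean inhibition above about 50%, limit read from the data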
Target sequence (P42574 28-227 limits assumed): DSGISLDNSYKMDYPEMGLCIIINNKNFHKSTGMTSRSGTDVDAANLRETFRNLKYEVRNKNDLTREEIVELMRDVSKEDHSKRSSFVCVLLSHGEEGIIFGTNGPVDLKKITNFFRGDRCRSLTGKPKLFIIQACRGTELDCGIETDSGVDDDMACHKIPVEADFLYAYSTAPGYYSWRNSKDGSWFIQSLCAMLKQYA
SENP luc ctr = interferes with luciferase luminescence in SENP counter-screen; shares compounds with SENP7 block; Pre-incubated SENP8/Z-RLRGG-aminoluciferin, luciferase luminescence interference; 6,200 compounds, 39% hits; inhibition, % at 12.5 µM; AID 488919;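 active means mean inhibition above about 50% when retested at one dose, limit read from the data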
Large screens that a line does not name were inactive (follow-up assays come after a bar, where shown). This is a sample that favours compounds with a hit; in the whole collection about 3% have one here.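 How the source made its calls, unless noted: active means mean inhibition above about 50% in the one-dose retest (limit read from the data); inactive means the rest.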

Cc1occc1C(=O)Nc1cc(C(C)(C)C)on1	SENP7 block 97, SENP8 block-1 93, SENP6 inh 96 | SENP8 conf 93 | SENP6 conf 95 | SENP7 conf 102 | Casp3 select 97 | SENP luc ctr 95
O=[N+]([O-])c1cc([N+](=O)[O-])c2nonc2c1Nc1ccccc1O	none (no result: PPC-1+TRAIL kill)
COc1ccc(CNC(=O)C2CCCN2C)cc1OC (centres undefined)	none
O=c1ccc(-c2ccc(S(=O)(=O)NCC3CCN(Cc4ccccc4F)CC3)s2)n[nH]1	none (no result: PPC-1+TRAIL kill)
O=C1/C(=C\c2ccc(O)c(O)c2)SC(=S)N1Cc1ccccc1	SENP8 block-2 36.4, SENP6 inh 54.7 (no result: PPC-1+TRAIL kill) | SENP8 conf 69.6 | SENP6 conf 68.9 | SENP7 conf 71.8 | Casp3 select inactive | SENP luc ctr inactive
NCCNc1cc(N2CCCC2)ccc1[N+](=O)[O-]	SENP7 block 77 | SENP8 conf inactive | SENP6 conf inactive | SENP7 conf inactive | Casp3 select inactive | SENP luc ctr inactive
COc1ccc(NS(=O)CCCc2ccccc2)cc1 (centres undefined)	none (no result: SENP7 block, SENP8 block-1, PPC-1+TRAIL kill, SENP6 inh)
CCOc1ccc(C(=O)Nn2cnnc2)cc1	none
CN(C)c1cc(N/N=C/c2ccccc2C(F)(F)F)nc(N(C)C)n1	SENP6 inh 55 (no result: PPC-1+TRAIL kill) | SENP8 conf inactive | SENP6 conf inactive | SENP7 conf inactive | Casp3 select inactive | SENP luc ctr inactive
Cc1cc(C)nc(SCc2cnc(C)nc2N)n1	none
O=c1cc(-c2ccc3c(c2)OCO3)oc2ccccc12	SENP7 block 76.7 | SENP8 conf inactive | SENP6 conf inactive | SENP7 conf inactive | Casp3 select inactive | SENP luc ctr inactive
Cc1ccc(C(=O)Nc2ccccc2C(=O)O)cc1S(=O)(=O)Nc1ccccc1	SENP6 inh 62 (no result: PPC-1+TRAIL kill) | SENP8 conf 55 | SENP6 conf 52 | SENP7 conf 73 | Casp3 select inactive | SENP luc ctr 63
C=CCn1c(COc2ccc(F)cc2)nnc1SCC(=O)NC1CCS(=O)(=O)C1 (centres undefined)	none (no result: PPC-1+TRAIL kill)
O=C(N=c1nc2ccccn2s1)c1ccccc1	SENP7 block 95.6, SENP8 block-1 58.8, PPC-1+TRAIL kill 83.5, TRAIL sens C8 83.9, SENP6 inh 94.0 | SENP8 conf 54.4 | SENP6 conf 59.4 | SENP7 conf 65.5 | Casp3 select 53.8 | SENP luc ctr inactive
CCOc1ccc(OCCOCCNCCOC)cc1	none
CC(C)(C)c1ccc(C(=O)c2c[nH]c(C(=O)O)c2)cc1	SENP7 block 75, SENP8 block-1 78, SENP6 inh 85 | SENP8 conf inactive | SENP6 conf 76 | SENP7 conf 95 | Casp3 select inactive | SENP luc ctr 84
O=Nc1ccc(NOC(=O)c2ccccc2)cc1	SENP6 inh 87.5 | SENP8 conf inactive | SENP6 conf inactive | SENP7 conf 103.0 | Casp3 select inactive | SENP luc ctr inactive
Cc1c(C(=O)N2CCC(C)CC2)oc2ccc(S(=O)(=O)N3CCC4(CC3)OCCO4)cc12	SENP7 block 75 | SENP8 conf inactive | SENP6 conf inactive | SENP7 conf inactive | Casp3 select inactive | SENP luc ctr inactive
CN(C)c1oc(-c2cccs2)nc1C#N	none
c1ccc(-c2nnc(-c3ccccn3)nn2)nc1	SENP8 block-1 79 (no result: PPC-1+TRAIL kill) | SENP8 conf inactive | SENP6 conf 54 | SENP7 conf 85 | Casp3 select 86 | SENP luc ctr 66
CCOc1ccc(C2NCCc3cc(OC)c(OC)cc32)cc1OC (centres undefined)	none (no result: PPC-1+TRAIL kill)
c1ccc(-c2nc3ccccc3[nH]2)cc1	SENP7 block 76.2, SENP8 block-1 70.6, SENP6 inh 75.6 (no result: PPC-1+TRAIL kill) | SENP8 conf 72.9 | SENP6 conf 66.3 | SENP7 conf 90.5 | Casp3 select 83.7 | SENP luc ctr 69.0
CC[C@@H](C)C(NC(=O)OC(C)(C)C)c1cn([C@@H](Cc2ccc(O)cc2)C(=O)N2CCN(C(=O)OC(C)(C)C)CC2)nn1 (some centres undefined)	SENP6 inh 82 | SENP8 conf inactive | SENP6 conf inactive | SENP7 conf inactive | Casp3 select inactive | SENP luc ctr inactive
O=S(=O)(O)c1ccc(N=NNc2ccc(Br)cc2)cc1	SENP7 block 89.9, SENP8 block-1 89.9, SENP6 inh 89.5 (no result: PPC-1+TRAIL kill) | SENP8 conf 90.9 | SENP6 conf 91.1 | SENP7 conf 98.8 | Casp3 select 85.2 | SENP luc ctr 93.0
Cc1nc2nc(-c3ccccc3)cc(=O)n2[nH]1	SENP7 block 55 | SENP8 conf 57 | SENP6 conf 52 | SENP7 conf 84 | Casp3 select 85 | SENP luc ctr 66
COc1cc(/C=C/[N+](=O)[O-])ccc1OCc1cccc(C(=O)O)c1	SENP6 inh 51.5 (no result: SENP8 block-2, TRAIL sens C8) | SENP8 conf 57.1 | SENP6 conf inactive | SENP7 conf inactive | Casp3 select inactive | SENP luc ctr 64.5
CCOC(=O)N1CCN(C2=Nc3cccc4cccc2c34)CC1	SENP6 inh 75 | SENP8 conf inactive | SENP6 conf inactive | SENP7 conf inactive | Casp3 select inactive | SENP luc ctr inactive
Cc1cc(OCc2cn(CC(=O)c3ccc(O)cc3)nn2)ccc1[N+](=O)[O-]	none (no result: SENP7 block, SENP8 block-1, PPC-1+TRAIL kill, SENP6 inh)
O=C(Nc1cccc(O)c1)c1ccc(C(F)(F)F)cc1	SENP7 block 72, SENP8 block-1 67, SENP6 inh 74 | SENP8 conf 68 | SENP6 conf 70 | SENP7 conf 92 | Casp3 select 72 | SENP luc ctr 64
c1ccc2c(c1)Cn1c-2nc2ccccc21	SENP7 block 91, SENP8 block-1 81, SENP6 inh 92 | SENP8 conf 90 | SENP6 conf 88 | SENP7 conf 99 | Casp3 select 95 | SENP luc ctr 86
Cc1ccc(OCCCC(=O)NNC(=O)c2ccccn2)cc1	none (no result: PPC-1+TRAIL kill)
NS(=O)(=O)c1ccc(CCNC(=O)C2CC(=O)N(Cc3ccccc3Cl)C2)cc1 (centres undefined)	none (no result: PPC-1+TRAIL kill)
Cc1nc2c(OCc3ccc(C(F)(F)F)cc3)cccn2c1N(C)Cc1cccs1	none (no result: SENP7 block, SENP8 block-1, PPC-1+TRAIL kill, SENP6 inh)
O=C(Nc1cnc2ccccn2c1=O)c1ccc(Cl)cc1	none
NS(=O)(=O)c1ccc(CCNC(=O)c2cc(-c3ccc(Br)cc3)nc3ccccc23)cc1	none
